APEX1 inh: APE1 (human) endonuclease inhibition; P27695; recombinant APE1, TAMRA/BHQ-2 abasic DNA cleavage fluorescence; Potency, µM (highest dose often 65.8 µM), hits mostly inhibitors; hit rate 0.35% among 350,000; also: nearly all actives have a fitted effect of over 55% in size
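Substrate: short duplex with […] THF abasic site, 5'-TAMRA and 3'-BHQ-2, 50 nM final. APE1 at 0.75 nM, preincubated 15 min RT with compound. Fluorescence increase from first to third read measured activity.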
KDM4E inh: inhibitors of human JMJD2E histone demethylase; B2RXH2; JMJD2E catalytic domain, FDH-coupled NADH fluorescence (FDH is formaldehyde dehydrogenase); Potency, µM (series often up to 57.1 µM), hits mostly inhibitors; hit rate 1.6% among 230,000; active = well fitted inhibition curve with a large enough effect, not every such curve was filed as active; inconclusive = small, poorly fitted or top-dose-only effect, or another doubt; inactive = no such curve, though single readings can be large or run the other way; also: nearly all actives have a fitted effect of over 50% in size
TDP1 inh: inhibitors of human tyrosyl-DNA phosphodiesterase TDP1 | recombinant TDP1, AlphaScreen DNA substrate cleavage | Potency, µM (series often up to 130 µM), actives largely listed as inhibitors | hit rate 0.28% among 350,000 | AID 485290; also: nearly all actives have a fitted effect of over 40% in size
Target sequence (Q9NUW8 whole entry, looked up): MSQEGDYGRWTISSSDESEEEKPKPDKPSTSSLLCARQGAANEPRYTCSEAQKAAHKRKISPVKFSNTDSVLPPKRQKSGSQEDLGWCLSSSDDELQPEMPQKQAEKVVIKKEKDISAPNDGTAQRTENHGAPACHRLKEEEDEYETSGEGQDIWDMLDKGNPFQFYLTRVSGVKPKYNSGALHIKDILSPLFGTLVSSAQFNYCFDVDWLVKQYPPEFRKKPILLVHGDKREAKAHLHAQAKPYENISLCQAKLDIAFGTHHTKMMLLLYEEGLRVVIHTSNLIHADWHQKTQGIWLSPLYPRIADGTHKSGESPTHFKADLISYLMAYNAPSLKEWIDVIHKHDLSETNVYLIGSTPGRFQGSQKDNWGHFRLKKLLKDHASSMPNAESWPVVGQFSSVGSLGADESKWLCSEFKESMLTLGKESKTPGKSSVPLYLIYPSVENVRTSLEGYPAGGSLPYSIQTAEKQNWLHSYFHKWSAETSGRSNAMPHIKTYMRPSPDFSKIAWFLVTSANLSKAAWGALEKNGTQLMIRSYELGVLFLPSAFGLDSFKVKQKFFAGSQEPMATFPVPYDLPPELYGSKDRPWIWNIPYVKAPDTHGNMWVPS
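Compounds were preincubated with Tdp1 (1 nM final) for 15 min at room temperature before substrate (15 nM final) started a 5 min reaction; beads (10 ug/ml final) were then added for 10 min before AlphaScreen detection.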
GCN5L2 inh-1: inhibitors of human GCN5L2 histone acetyltransferase; hit rate 0.21% among 390,000; Potency, µM (series often up to 58.9 µM), usual class: inhibitors; GCN5L2 HAT assay, ThioGlo1 CoA-SH fluorescence
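qHTS, 1536-well. 20nM enzyme, pH 7.5 HEPES/EDTA/Tween-20 buffer; 15 min compound preinc., RT. Start: 75uM H3(1-25), 70uM AcCoA, 50uM ThioGlo1. Read Ex340/Em540 at t=0 (autofluorescence flag) and t=20 min.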
RECQ1 inh-1: inhibitors of human RECQ1 DNA helicase; hit rate 0.54% among 240,000; Potency, µM (doses to about 57.3 µM), usual class: inhibitors; RECQ1 DNA unwinding, red fluorescence kinetic read; P46063; also: nearly all actives have a fitted effect of over 30% in size
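50 nM RECQ1T1 preincubated 15 min with compound in Tris pH 8.0 buffer with MgCl2, DTT, Tween-20 and 2.5 ug/ml poly(dI-dC); started with 200 nM TAMRA/BHQ-2 forked duplex and 2 mM ATP. Unwinding read as fluorescence (525/598 nm), two reads 2 h apart.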
BLM inh: inhibitors of human Bloom syndrome helicase BLM; P54132; recombinant BLM DNA unwinding, fluorescence dequenching; Potency, µM (titrated, usually from 56.1 µM), most hits filed as inhibitors; hit rate 0.2% among 350,000; also: nearly all actives have a fitted effect of over 35% in size
RECQ1 conf: confirmation of human RECQ1 helicase inhibitors; Potency, µM (series often up to 229 µM), usual class: inhibitors; RECQ1 helicase DNA unwinding, fluorescence; shares compounds with RECQ1 inh-1; hit rate 28% among 610; also: nearly all actives have a fitted effect of over 45% in size
ADP FP counter: ADP displacement flagged in RECQ1 inhibitor counter-screen; shares compounds with RECQ1 inh-1; ADP fluorescence polarization displacement counterscreen; Potency, µM (series often up to 228 µM), most hits filed as inhibitors; hit rate 27% among 530; AID 2711; also: nearly all actives have a fitted effect of over 45% in size
RECQ1 inh-2: RECQ1 helicase inhibition confirmed, round 2 | recombinant RECQ1 DNA unwinding, red fluorescence | Potency, µM (doses to about 119 µM), most hits filed as inhibitors | hit rate 15% among 1,100 | shares compounds with RECQ1 inh-1; also: nearly all actives have a fitted effect of over 50% in size
GCN5L2 inh-2: human KAT2A HAT inhibition, hit confirmation. shares compounds with GCN5L2 inh-1. hit rate 70% among 140. GCN5L2 HAT, ThioGlo1 CoA fluorescence, 20 min. Potency, µM, hits mostly inhibitors
Hits are given with their value; n = inactive; u = inconclusive; x = not tested or not shown; ! = not confirmed by another sample; [ ] = another dose, or the depositor's remark. This is one part of a sample in which hits are shown more often than they occur. Unless noted, calls follow the shape of the dose curve; as a rule, active = well fitted curve in the direction sought with a large enough effect; inconclusive = small, poorly fitted or top-dose-only effect, or another doubt; inactive = no such curve, though single readings can be large; an effect the other way counts as inactive or inconclusive.

SMILES	APEX1 inh	KDM4E inh	TDP1 inh	GCN5L2 inh-1	RECQ1 inh-1	BLM inh	RECQ1 inh-2	others
C=C1C(=O)O[C@@H]2C[C@@H](C)[C@@H]3C=CC(=O)[C@@]3(C)[C@@H](OC(=O)CC(=O)O[C@H]3[C@@H]4C(=C)C(=O)O[C@@H]4C[C@@H](C)[C@@H]4C=CC(=O)[C@]43C)[C@H]12	n	n	n	n	25.1µM	22.4µM	x	RECQ1 conf=14.1µM;ADP FP counter=n
Cc1ccc(N2C(=O)NC(=O)/C(=C\c3cc(C)n(-c4ccc(C(=O)O)cc4)c3C)C2=O)cc1	n	x	x	n	x	n	x
Cc1cccc(O)c1	n	x	n	n	n	n	x
C=CCN1CCc2cccc3c2C1Cc1ccc(O)c(O)c1-3 (configuration not stated)	u	u	n	n	u	x	x
COc1ccc2c(c1)c(C(=O)O)c(C)n2CC(C)C	n	n	n	n	n	n	x
COC[C@H]1OC(=O)c2coc3c2[C@@]1(C)C1=C(C3=O)[C@@H]2CCC(=O)[C@@]2(C)C[C@H]1OC(C)=O	n	x	n	n	35.5µM	x	n
CC[N+](=O)[O-]	n	x	n	x	n	x	x
CC[C@H](CC[C@@H](C)C1CC[C@H]2[C@@H]3CC=C4C[C@@H](O)CC[C@]4(C)[C@H]3CC[C@]12C)C(C)C (some centres not stated)	n	n	n	n[0.501 µM]	n	n	x
O=C(O)c1ccc(-c2ccc3cc(C45CC6CC(CC(C6)C4)C5)c(O)cc3c2)cc1	n	x	n	15.8µM	20µM	n	u	RECQ1 conf=100µM;ADP FP counter=112µM
COc1ccc(C=O)cc1OC	n	x	n	x	n	x	x
ClC(Cl)Br	n	x	n	x	n	x	x
c1ccc2nc3ccccc3nc2c1	n	n	n	n	n	n	x
CC[C@@H](CO)NC(=O)[C@@H]1C=C2c3cccc4[nH]cc(c34)C[C@H]2N(C)C1	u	x	n	n	35.5µM	n	x	RECQ1 conf=n;ADP FP counter=112µM
CC(Oc1ccc(Cl)cc1Cl)C(=O)Nc1ccc(S(=O)(=O)Nc2cnc3ccccc3n2)cc1 (configuration not stated)	n	u	n	n	17.8µM	n	u	RECQ1 conf=n;ADP FP counter=n
CCOC(=O)c1ccc(N=Cc2c(O)n(-c3ccccc3F)c(=S)[nH]c2=O)cc1	n	n	n	n	31.6µM	n	n
CC1COC2=C1C(=O)C(=O)c1c2ccc2c1CCCC2(C)C (configuration not stated)	u	u	n	28.2µM	12.6µM!	u	x	RECQ1 conf=100µM;ADP FP counter=28.2µM
CCC(C=C[C@@H]1OC(=O)C=C[C@H]1C)=C[C@H](C)CC=CC(C)=C[C@@H](C)C(=O)[C@@H](C)[C@H](O)[C@@H](C)CC(C)=CC(=O)O	u	x	1.26µM	n[2.33 µM]	u	u	1.34µM
CC(=O)OC1CC[C@@]2(C)C(=CC[C@H]3[C@@H]4CC[C@H](C(C)=O)[C@@]4(C)CC[C@@H]32)C1 (some centres not stated)	n	x	n	n	n	n	x
Oc1c(Br)c(Br)c(Br)c(Br)c1Br	n	x	n	31.6µM	u	x	x	GCN5L2 inh-2=14.5
O=C(O)c1ccccc1-c1nc2ccccc2n1-c1ccccc1	n	n	n	n	11.2µM	n	1.78µM	RECQ1 conf=39.8µM
Nc1ccc(Cl)cc1C(=O)c1ccccc1Cl	n	n	n	n	25.1µM	n	n
CCCCC/C=C\C/C=C\C/C=C\C/C=C\CCCC(=O)NCc1ccoc1	u	x	u	14.1µM	11.2µM	u	u
CCN(CC)C(=O)N[C@@H]1C=C2c3cccc4[nH]cc(c34)C[C@H]2N(C)C1	x	x	n	u	u	n	x	RECQ1 conf=n;ADP FP counter=22.4µM
OCCNc1c2c(nc3ccccc13)CCCC2	n	n	n	n	n	n	x
CCCCNC(=O)Oc1c(Br)cc2sc(=O)oc2c1Br	u	u	x	n	11.2µM	n	x	RECQ1 conf=n;ADP FP counter=n
SMILES	APEX1 inh	KDM4E inh	TDP1 inh	GCN5L2 inh-1	RECQ1 inh-1	BLM inh	RECQ1 inh-2	others
COc1cc(O)c(C(=O)O)c(-c2cc(O)c(O)cc2C)c1	20µM	14.1µM	x	n	u	n	u
OCCBr	n	x	n	x	n	x	x
CCCCNC(=O)c1c(N)n(CCCOC)c2nc3ccccc3nc12	n	u	x	n	u	u	n
COc1cc2c(cc1OC)C1C(=O)c3c(cc4c(c3O)C=CC(C)(C)O4)OC1CO2 (configuration not stated)	n	n	n	n	n	n	x
CCOc1ccc(-c2nc3ccc(-c4nc5ccc(N6CCN(C)CC6)cc5[nH]4)cc3[nH]2)cc1	n	x	n	11.2µM	12.6µM	u	5.62µM!
COC1=CC(=O)O[C@H](/C=C/c2ccc3c(c2)OCO3)C1	n	x	n	n	n	n	x
Nc1cccc2ccccc12	u	x	n	x	n	x	x
CN1CC[C@@]2(C)c3cc(O)ccc3N(C)C2O1 (some centres not stated)	n	x	n	x	n	u	x
C=C(C)[C@H]1CC[C@]2(C(=O)O)CC[C@]3(C)[C@@H](CC[C@H]4[C@@]5(C)CC[C@@H](O)C(C)(C)[C@@H]5CC[C@@]43C)[C@H]12	n	n	n	n	n	n	x
O=C1c2ccccc2C(=O)C1C(=O)C(c1ccccc1)c1ccccc1	x	x	n	n	x	n	x
O=C(O)CCC(=O)NCCC1=c2ccccc2=N/C1=C\c1c(O)n(Cc2ccc(F)cc2)c(=S)[nH]c1=O	n	u	35.5µM	17.8µM	n	n	x	GCN5L2 inh-2=5.13
[O-][Cl+]O	n	x	n	x	n	x	x
CCC#N	n	x	n	x	n	x	x

Screening results (PubChem)
